# Values joined by “and” are separate entries in the source; they are usually repeats but may differ in a detail not shown here. Equal entries are not always repeated. Active and inactive are the calls of the source. Unless noted, the rule behind the calls is not given here.
# Assays:
# [1] = compound effects on lung adenocarcinoma cell viability – A549, calcein-AM fluorescence, 48 h, basal, profiling panel (AID 1162); settings: higher = more signal; note: test concentration not given here
# [2] = compound effects on differentiated 3T3-L1 adipocyte viability – cell-based, 3T3-L1 adipocytes, calcein-AM fluorescence, 48 h, basal, profiling panel (AID 1163); settings: 3T3-L1 adipocytes viability, higher = more signal; note: test concentration not given here
# [3] = compound effects on hepatocellular carcinoma cell viability – HepG2, calcein-AM fluorescence, 48 h, basal, profiling panel (AID 1164); settings: higher = more signal; note: test concentration not given here
# [4] = compound effects on multiple myeloma cell viability – MM1S, calcein-AM fluorescence, 48 h, basal, profiling panel (AID 1165); settings: higher = more signal;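 note: viability of MM1S multiple myeloma cells under basal unstimulated conditions; test concentration not given here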
# [5] = calcein-AM signal in unstimulated myeloma cells – cell-based, calcein-AM fluorescence, 48 h, PK04 Diversity Set, profiling panel (AID 1166); settings: RPMI8226 myeloma viability, higher = more signal;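 note: cells grown under basal conditions without added stimulus; test concentration not given here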
# [6] = JC-1 mitochondrial signal, unstimulated HepG2 cells – cell-based, JC-1 fluorescence, 24 h, 100 nL compound, profiling panel (AID 1167); settings: HepG2 mitochondrial potential, higher = more signal; note: test concentration not given here
# [7] = JC-1 mitochondrial signal, unstimulated adipocytes – cell-based, JC-1 fluorescence, 3T3-L1 adipocytes, 24 h, 100 nL compound, profiling panel (AID 1168); settings: JC-1 mitochondrial fluorescence, higher = more signal, called active from +8 up or from −8 down; note: test concentration not given here
# [8] = JC-1 mitochondrial signal, unstimulated myeloma cells – cell-based, JC-1 fluorescence, RPMI8226, 24 h, 100 nL compound, profiling panel (AID 1169); settings: JC-1 mitochondrial potential fluorescence, higher = more signal; note: test concentration not given here
# [9] = JC-1 mitochondrial signal, unstimulated MM1S myeloma – cell-based, JC-1 fluorescence, 24 h, 100 nL compound, profiling panel (AID 1170); settings: MM1S mitochondrial potential, higher = more signal; note: test concentration not given here
# [10] = resazurin metabolic signal in A549 cells – cell-based, resazurin fluorescence, 24 h, PK04 Diversity Set, profiling panel (AID 1171); settings: A549 viability, higher = more signal, called active from +8 up or from −8 down; note: test concentration not given here
# [11] = resazurin metabolic signal in HepG2 cells – cell-based, resazurin fluorescence, 24 h, PK04 Diversity Set, profiling panel (AID 1172); settings: HepG2 viability, higher = more signal; note: test concentration not given here
# [12] = budding yeast growth changes without added modifier – OD600, strain BY4716, 24 h, basal condition, primary screen (AID 1173); settings: S. cerevisiae BY4716 growth, OD600, 24 h; higher = more signal, called active from +8 up or from −8 down
# [13] = viability profiling in MM1S myeloma cells – cell-based, resazurin fluorescence, basal, 24 h, PK04 Diversity Set, profiling panel (AID 1174); settings: higher = more signal, called active from +8 up or from −8 down; note: test concentration not given here
# [14] = biological target: Dihydroorotate dehydrogenase (quinone), mitochondrial (Plasmodium falciparum (isolate 3D7)) (UniProt Q08210); experiment: inhibition of P. falciparum DHODH – biochemical, C-terminal His tag, absorbance 600 nm, primary screen (AID 1175); settings: PfDHODH enzyme, DCIP absorbance 600 nm; higher = more signal, called active from +8 up or from −8 down;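 note: recombinant parasite enzyme with a five histidine tag at its C terminus; test concentration not given here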
# Dihydroorotate dehydrogenase (quinone), mitochondrial (Plasmodium falciparum (isolate 3D7)), sequence (Q08210 whole entry, looked up): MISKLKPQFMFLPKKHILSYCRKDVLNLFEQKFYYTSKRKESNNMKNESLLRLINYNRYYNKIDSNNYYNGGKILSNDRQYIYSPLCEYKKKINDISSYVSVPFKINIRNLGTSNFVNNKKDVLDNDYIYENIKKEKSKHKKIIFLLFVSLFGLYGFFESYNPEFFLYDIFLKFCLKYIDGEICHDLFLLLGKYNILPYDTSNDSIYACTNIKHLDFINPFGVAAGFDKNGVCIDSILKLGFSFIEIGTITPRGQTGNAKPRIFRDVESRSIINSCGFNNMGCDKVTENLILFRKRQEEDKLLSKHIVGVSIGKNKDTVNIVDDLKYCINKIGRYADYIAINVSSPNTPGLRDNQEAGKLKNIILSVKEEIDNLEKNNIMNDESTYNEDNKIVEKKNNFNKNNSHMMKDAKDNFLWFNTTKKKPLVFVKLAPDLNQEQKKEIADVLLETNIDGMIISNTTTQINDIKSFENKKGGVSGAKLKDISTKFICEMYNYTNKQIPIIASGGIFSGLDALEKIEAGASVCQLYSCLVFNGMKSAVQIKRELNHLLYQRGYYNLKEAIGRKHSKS
# [15] = inhibition of PAO1 biofilm formation – strain PAO1, LB-PBS medium, absorbance 600 nm, primary screen (AID 1176); note: test concentration not given here; settings: P. aeruginosa PAO1 growth/biofilm, A600, 12 h; higher = more signal
# [16] = growth modulation of vineyard yeast isolate – strain RM11-1a, OD600, basal, 24 h, primary screen (AID 1177);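 note: cultures grown under basal conditions with no added stressor; test concentration not given here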; settings: S. cerevisiae RM11-1a growth, OD600, 24 h; higher = more signal, called active from +8 up or from −8 down
# [17] = growth of efflux-deficient E. coli DRC39 – strain DRC39, OD650, 24 h, E. coli filamentation inducers, primary screen (AID 1178);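 note: growth measured as culture turbidity by optical density at 650 nm; test concentration not given here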; settings: E. coli DRC39 acrAB, higher = more signal, called active from +8 up or from −8 down
# [18] = growth of efflux-deficient E. coli DRC39 – strain DRC39, OD650, 48 h, E. coli filamentation inducers, primary screen (AID 1179);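 note: screen aims at cell division blockers that make cells filament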; settings: E. coli DRC39 delta-acrAB growth, higher = more signal, called active from +8 up or from −8 down
# [19] = viability profiling in RPMI8226 myeloma cells – cell-based, resazurin fluorescence, basal, 24 h, PK04 Diversity Set, profiling panel (AID 1180); settings: higher = more signal;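 note: RPMI8826 multiple myeloma cell line at 5000 cells per well; test concentration not given here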
# [20] = biological target: E3 ubiquitin-protein ligase XIAP (Homo sapiens) (UniProt P98170); experiment: small molecules binding XIAP protein – biophysical, small-molecule microarray, fluorescence 635 nm, primary screen (AID 1181); settings: higher = more signal;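 note: score merges 667 nm emission and signal to noise over triplicate slides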
# E3 ubiquitin-protein ligase XIAP (Homo sapiens), sequence (P98170 whole entry, looked up): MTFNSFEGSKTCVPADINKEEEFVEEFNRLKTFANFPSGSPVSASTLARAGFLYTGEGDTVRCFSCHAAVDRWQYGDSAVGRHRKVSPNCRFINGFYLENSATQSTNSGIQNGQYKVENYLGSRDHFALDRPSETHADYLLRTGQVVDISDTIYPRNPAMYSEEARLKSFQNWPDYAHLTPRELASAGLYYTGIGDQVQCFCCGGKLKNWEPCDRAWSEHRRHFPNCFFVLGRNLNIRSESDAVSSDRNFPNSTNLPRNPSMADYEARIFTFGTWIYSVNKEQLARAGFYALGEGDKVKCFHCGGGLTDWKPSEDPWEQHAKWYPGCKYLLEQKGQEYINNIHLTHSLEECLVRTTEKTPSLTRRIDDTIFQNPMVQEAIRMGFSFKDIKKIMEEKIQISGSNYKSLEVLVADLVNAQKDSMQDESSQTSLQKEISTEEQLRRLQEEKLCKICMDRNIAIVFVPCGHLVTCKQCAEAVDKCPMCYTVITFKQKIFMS
Compound,z-score [1],z-score [2],z-score [3],z-score [4],z-score [5],z-score [6],z-score [7],z-score [8],z-score [9],z-score [10],z-score [11],z-score [12],z-score [13],composite z-score [14],z-score [15],z-score [16],z-score [17],z-score [18],z-score [19],composite z-score [20]
CCN1C(=O)[C@H]2[C@H]3[C@H](O)[C@H](O)CC(=NNC(=O)OCc4ccc(OC)cc4)[C@H]3CC[C@H]2C1=O,0.173,-0.402,1.33,0.436,-0.261,0.385,-0.596 (inactive),-0.236,-0.00926,-0.947 (inactive),-1.02,0.199 (inactive),-2.24 (inactive),-0.223 (inactive),-0.273 (inactive),0.632 (inactive),-0.0482 (inactive),0.559 (inactive),-1.38,0.0322
C[N+](C)(C)CCCCCCNC(=O)[C@H]1C[C@H]2C(=O)N[C@@H](CCCC[N+](C)(C)C)C(=O)N2[C@H]1c1ccc(O)cc1,-0.512 and 0.597,0.222 and -0.596,-1.45 and -0.367,-0.602 and 0.494,-0.149 and -0.0976,-1.34 and -0.105,0.913 (inactive) and 0.345 (inactive),-0.169 and 0.432,-0.657 and -0.528,-0.673 (inactive) and -0.0771 (inactive),-0.0179 and -0.609,-0.214 (inactive) and 0.205 (inactive),-0.0993 (inactive) and -1.52 (inactive),-1.01 (inactive) and -0.373 (inactive),2.63 (inactive) and 0.351 (inactive),0.281 (inactive) and 0.826 (inactive),0.0781 (inactive) and 0.75 (inactive),-0.978 (inactive) and 1.03 (inactive),-0.818 and -0.584,-0.22 and -0.265
C=CCN(CCCCC)C(=O)C(c1cccs1)N(CCOCCO)C(=O)/C=C\C(=O)O (stereo not given),0.457 and 0.414,0.314 and -0.158,0.341 and 0.976,1.85 and 1.71,0.025 and 0.586,0.69 and -0.139,1.03 (inactive) and 0.45 (inactive),0.0935 and -0.719,-0.512 and 0.0846,-0.186 (inactive) and -0.954 (inactive),-0.925 and -0.111,-0.397 (inactive) and -0.258 (inactive),-0.223 (inactive) and 0.149 (inactive),-1.15 (inactive) and -1.27 (inactive),0.0126 (inactive) and -0.401 (inactive),-1.37 (inactive) and -1.48 (inactive),-0.388 (inactive) and 0.106 (inactive),0.526 (inactive) and 0.855 (inactive),0.096 and -0.165,0.548 and -0.0273
Cc1cc2c(nc1C)CCCN2CC(C)ON=C[C@@H](C)[C@H](OCc1ccccc1)C(C)C (stereo not given in full),-0.351,-0.641,0.122,-1.24,-0.583,-0.741,-0.827 (inactive),0.708,-0.483,-0.522 (inactive),-0.524,-0.0028 (inactive),-0.567 (inactive),0.103 (inactive),-0.172 (inactive),0.776 (inactive),-0.0901 (inactive),-0.549 (inactive),-0.394,0.0546

# — PubChem BioAssay
